# Measurements from PubChem BioAssay AID743343 (Broad Institute, 2014).
# Results with a measured potency or affinity are listed apart. A number with no mark means an inactive call. The rule behind the calls is not given here.
# Test system: Drosophila melanogaster bursicon receptor LGR2 (rickets)
# Test: LGR2 antagonists, dose response, cell-based, HEK293, CRE-luciferase reporter, cherry pick, set 2 (AID 743343)
# Conditions: bursicon-induced cAMP antagonist; series mostly up to 35 µM; activity change, negative = inhibition: at the top concentration
row,SMILES,"activity change, negative = inhibition"
1,Cc1noc(C)c1S(=O)(=O)Nc1cccc2c1O[C@H](CN(C)C(=O)Nc1ccc(F)cc1)[C@H](C)CN([C@H](C)CO)C2=O,1.54%
2,COCC#Cc1ccc2c(c1)O[C@H](CN(C)S(=O)(=O)c1cccc(F)c1)[C@@H](C)CN([C@H](C)CO)S2(=O)=O,-18.7%
3,C[C@@H]1CN([C@H](C)CO)C(=O)Cc2cc(NC(=O)CCC(F)(F)F)ccc2O[C@@H]1CN(C)CC1CCCCC1,0.312%
4,Cc1ccc(-n2cc(CN(C)Cc3nccn3C)c(-c3cccc(C)c3)n2)cc1,-21.1%
5,Cc1ccc2nc(-c3ccc(NC(=O)c4cccnc4)cc3)oc2c1,-42%
6,C[C@H](CO)N1C[C@H](C)[C@H](CN(C)C(=O)CN2CCOCC2)Oc2ncc(C#CCN(C)C)cc2C1=O,-8.3%
7,Cn1cnc(S(=O)(=O)N2C[C@@H](O)COC[C@H]3O[C@H](CC(=O)NC4CCCC4)CC[C@@H]32)c1,-0.782%
8,CC(C)c1ccc(NC(=O)N2CCN(S(=O)(=O)c3ccccc3)CC2)cc1,7.94%
9,C[C@H]1CN([C@@H](C)CO)C(=O)Cc2cc(NC(=O)Nc3ccc(F)cc3)ccc2O[C@H]1CN(C)CC1CCCCC1,-23.3%
10,C[C@@H]1CN([C@@H](C)CO)S(=O)(=O)c2ccc(C3=CCCC3)cc2O[C@H]1CN(C)C(=O)c1ccccc1,-16.4%
11,C[C@H](CO)N1C[C@H](C)[C@@H](CN(C)CC2CCOCC2)Oc2ncc(Br)cc2C1=O,15.7%
12,COc1ccc2cc(C#N)c(Nc3cccc(F)c3)nc2c1,34.4%
13,CO[C@@H]1CN(C)C(=O)c2ccc(NC(=O)C3CC3)cc2OC[C@@H](C)NC[C@@H]1C,-7.47%
14,O=C(c1ccc2c(c1)OCCO2)C1CCN(S(=O)(=O)c2ccc(F)cc2)CC1,39.3%
15,CC1CN(C(=O)c2cccc(S(=O)(=O)Nc3cc(Cl)ccc3Cl)c2)CC(C)O1 (stereo not drawn),23%
16,CCc1nnc2cccc(Cl)n12,6.38%
17,O=C(Nc1ccc(N2CCOCC2)c(S(=O)(=O)Nc2ccccc2Cl)c1)c1ccc(F)cc1,-14.4%
18,C[C@H]1CN([C@@H](C)CO)C(=O)c2cc(NC(=O)Nc3ccccc3)ccc2O[C@H]1CN(C)Cc1ccc(-c2ccccc2)cc1,-25%
19,C[C@H]1CN([C@@H](C)CO)C(=O)c2cc(C#CCc3ccccc3)cnc2O[C@H]1CN(C)Cc1ccccc1,-26.2%

row,SMILES,"activity change, negative = inhibition"
1,Cc1noc2ncnc(Sc3ccc(Br)cc3)c12,-16.7%
2,O=C(Cn1ncc(Cl)c(Cl)c1=O)N1CCOCC1,7.73%
3,CCn1cc(S(=O)(=O)Nc2cccnc2)cn1,61.7%
4,Cc1ccc(CNS(=O)(=O)c2ccc3c(c2)CCN3C(=O)CCCC(=O)O)cc1,-1.74%
5,O=C(C[C@H]1C=C[C@@H](NC(=O)C2CCC2)[C@H](CO)O1)NCCCN1CCOCC1,-11.8%
6,CC(=O)Nc1cccc(-c2ccnc3c2CC(C(=O)NCc2cccnc2)O3)c1 (stereo not drawn),15.8%
7,Cc1ccc(S(=O)(=O)N(C)C[C@H]2Oc3cc(Br)ccc3S(=O)(=O)N([C@H](C)CO)C[C@H]2C)cc1,-10.2%
8,COc1ccccc1CNS(=O)(=O)c1ccc(N2CCCC2)cc1Br,10.3%
9,CNCc1ccccc1Sc1ccc(O)c(O)c1,-5.29%
10,CCCCN(Cc1ccccc1)S(=O)(=O)c1cc2c(cc1Br)CC(C)N2C(C)=O (stereo not drawn),-4.42%
11,COc1ccccc1N1CCN(C(=O)c2sc3nc(-c4ccc(F)cc4)cn3c2C)CC1,10.6% [at 16 µM]
12,O=C(c1ccc(CSc2nc3ccncc3[nH]2)cc1)N1CCN(c2cccc(Cl)c2)CC1,13.9%
13,Cc1ccc(NC(=O)c2ncn(CC(=O)N3CCN(c4ccccn4)CC3)n2)cc1C,9.09%
14,CN(c1ccccc1)S(=O)(=O)c1cccc(NC(=O)c2cc(=O)c3ccccc3o2)c1,-24.6%
15,O=S(=O)(Nc1ccc(O)c2ccccc12)c1ccc(OC(F)(F)F)cc1,-6.14%
16,COc1cccc(-c2ccc(C3[C@@H]4CN(C(=O)C5CC5)C[C@H]3N4)cc2)c1 (stereo partly drawn),0.109%
17,COc1ccccc1CCn1cnc(-c2ccccc2OC)c1C(C)C,-9.99%
18,COc1ccc(N(CC(=O)NCc2cccs2)S(=O)(=O)c2ccc(C(C)=O)cc2)cc1,53.2%
19,CCOC(=O)c1c(C)n(C)c2ccc(OCC(O)CNCCc3ccccc3)cc12 (stereo not drawn),-8.99%
